# High-throughput results from PubChem BioAssay.
# aSyn UTR act = Activators via SNCA 5'UTR binding, MLPCN; alpha-synuclein 5'UTR reporter, activators screen; activity score, % (tested at 7.5 µM), hits read low; 7.1% of 300,000 active; AID 1814; in the data active = activity score below about -60%
# Hits are given with their value; - = inactive. The list is a sample of the results.
SMILES,aSyn UTR act
O=C(CCSc1ccccc1)N1CCCC1,-80
O=C(CSc1ccc(-c2ccccn2)nn1)c1ccccc1,-97
COc1cccc(C(=O)Nc2cc3c(cc2C(C)=O)OCCO3)c1,-72
Cn1c(=O)n(/N=C/c2ccccc2)c2ccccc21,-107
CCc1ccc(/C=C\C(=O)N2CCCC2)cc1,-77.7
O=C(Nc1nnc(Cc2ccccc2)s1)c1ccco1,-95
O=C(CN1C(=O)S/C(=C\C=C\c2ccccc2)C1=O)Nc1ccc(O)cc1,-150
Cc1ccc(OCc2cc(C(=O)NC(C)Cc3cccnc3)no2)cc1C (configuration not stated),-82
CC1CC(C)(C)Nc2ccc(OC(=O)c3ccco3)cc21 (configuration not stated),-
CCC(=O)Nc1ccc(-c2ccc(N3CCN(C)CC3)nn2)cc1,-73
CC(=O)c1cccc(NC(=O)CN2C(=O)COc3ccc(S(=O)(=O)N4CCOCC4)cc32)c1,-
Nc1cccc2c1C(=O)N(CCOc1ccc(F)cc1)C2=O,-118
Cc1ccc(/C=C2\SC(=S)N(CCCC(=O)Nc3ccccc3C(=O)O)C2=O)cc1,-
CCN(CC)c1ccc(/C=N/n2nnnc2N)c(O)c1,-88.7
O=[N+]([O-])c1ccc(N2CCc3ccccc3C2)nc1,-66
CC1(C)CC(=O)c2sc(NC(=O)c3ccccc3)nc2C1,-78
CCOC(=O)c1c(C)[nH]c(N=Nc2cccc(OC)c2)c1C,-208
CC(=O)c1c(C)[nH]c(C(=O)Nc2ccc(F)cc2F)c1C,-111.4
Cc1cc(NC(=O)NC(=O)c2cccc(OC(F)(F)C(F)F)c2)n[nH]1,-119
Fc1cccc2sc(Nc3nc4ccccc4s3)nc12,-308.8
O=C(Nc1ccccn1)C(=O)Nc1ccccn1,-95
Cc1cc(C)c2c(NC(=O)CCl)nn(C)c2n1,-65.3
COc1ccc2cc(/C=N/NC(=O)c3ccc(CN(c4ccc(C)c(C)c4)S(C)(=O)=O)cc3)c(Cl)nc2c1,-
COc1ccc(OC)c(NC(=O)c2cc(-c3c(C)cc(C)cc3O)n[nH]2)c1,-112
COc1ccccc1NC(=O)N1CCC(c2nc3cc(C)c(C)cc3[nH]2)CC1,-
SMILES,aSyn UTR act
O=C(Oc1c(CN2CCOCC2)cc(Cl)c2cccnc12)c1ccc(F)cc1,-
Cc1ccc(OC(=O)c2ccc(S(=O)(=O)N(C)C)cc2)c(-n2nc3ccccc3n2)c1,-195
CCn1c2ccccc2c2cc(NC(=O)CSc3nnc(-c4cccc(F)c4)o3)ccc21,-67.9
Cc1cc(/C=C2\SC(=S)N(Cc3ccco3)C2=O)c(C)n1-c1cccnc1,-180.7
O=C(NCc1ccccn1)Nc1cccc(Cl)c1,-177
CC1CCN(Cc2c(C(=O)N/N=C/c3cc(Cl)ccc3O)nnn2-c2nonc2N)CC1,-
CCOC(=O)c1sc(NC(=O)c2ccc(C)s2)cc1C,-170.4
Cc1ccccc1-c1nnc(-c2ccccc2C)o1,-145.4
CC1CCc2c(sc(/N=C/c3cccnc3)c2C(N)=O)C1 (configuration not stated),-102.8
Cc1snc2sc(C(=O)c3ccc(F)cc3)c(N)c12,-96
O=C(Nc1cc2c(ccc3ccccc32)oc1=O)C1CCCCC1,-62.2
COc1ccc(/C=C/C(=O)Nc2ccccc2C(=O)N2CCCC2)cc1,-86.4
O=C(c1cc2cc([N+](=O)[O-])ccc2s1)N1CCCCC1,-71
O=C(O)c1ccc(N/N=C/c2ccc(-c3cccc(Cl)c3)o2)cc1,-114
CCn1c2ccccc2c2cc(NC(=O)CSc3nnc(-c4cccc(C)c4)o3)ccc21,-62.7
CCOC(=O)CNC(=O)CSc1nnc(NC(=O)c2ccc(C)cc2)s1,-
COc1ccccc1/C=C/C(=O)Nc1cccnc1,-75.8
CCOc1ccc(NC(=O)COc2ccccc2)c([N+](=O)[O-])c1,-218
O=C1c2cccc3cc([N+](=O)[O-])cc(c23)C(=O)N1CCN1CCCC1,-
O=C(Nc1ccccn1)c1ccc(C(=O)Nc2ccccn2)cc1,-104
Cc1cc(C)nc(NC(=O)/C=C/c2ccccc2Cl)c1,-185
Cc1ccc(NC(=O)N2CCCCCC2)cc1C,-90
CN(C)C(=O)N1CCCC(C(=O)NCCc2ccccc2)C1 (configuration not stated),-91
Nc1cccc(/C=C/c2ccncc2)c1,-68
O=C(Nc1ccc(C#Cc2ccccc2)cc1)C1CC1,-113
CCOC(=O)c1cnc(-c2ccccc2)nc1N,-148.1
O=C(N/N=C/C=C/c1ccccc1)c1n[nH]c2c1CCC2,-
O=C(Nc1nccs1)c1cc(-c2ccncc2)nc2ccccc12,-67
O=C(NCCc1ccccc1)c1cnc2ccccn2c1=O,-72.6
c1ccc(CCn2nnc3ccccc32)cc1,-138
